The values that follow come from PubChem BioAssay (NCATS).

SMILES strings stand for the structures. Inconclusive results are not listed. A call without a number means that no potency is given here. The source made the active and inactive calls. Unless noted, calls follow the shape of the dose curve; as a rule, active = well fitted inhibition curve with a large enough effect; inconclusive = small, poorly fitted or top-dose-only effect; inactive = no such curve, though single readings can be large or run the other way.

The nature of the first assay: High-throughput drug toxicity screening in the BPDCN cell line Cal-1 (AID 1224825; call rule not given here;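 also: cells exposed to compounds for 48 h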). Particulars: Cal-1 BPDCN cell viability, qHTS; at 45.8 µM (top of the series). In a few lines:
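Percent activity derived from CellTiter-Glo luminescence, scaling DMSO to 100% and 9.2 uM final bortezomib to 0%. BPDCN Cal-1 cells (500/well, RPMI plus 10% FBS) incubated with compounds 48 hours at 37C before reading.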
(In general: In qHTS, concentration-response curves come from the screen itself.)
As for `COc1cccc2c1[C@]13CCN(CC4CC4)[C@H](C2)[C@]1(OC)CCC(=O)C3`, the viability (% of control) came out at 111%.
Turning to `C[C@]12CCC(=O)C(O)=C1CC[C@@H]1[C@H]3CCC(=O)[C@@]3(C)CC[C@@H]12`, the viability (% of control) was 116%.
On the same count and under the same terms, to `c1cc2c(cc1[C@H]1OC[C@H]3[C@H]1CO[C@H]3c1ccc3c(c1)OCO3)OCO2` belongs 91%; to `COc1ccc(C(=O)c2c(C)n(CCN3CCOCC3)c3cc(I)ccc23)cc1`, 5.23%.
For the compound `c1ccc(CCCN2CCN(CCOC(c3ccccc3)c3ccccc3)CC2)cc1`, the viability (% of control) was 5.14%.
As for `CN1CCN(c2ccc([N+](=O)[O-])c3no[n+]([O-])c23)CC1`, the viability (% of control) turned out to be 4.53%.
Regarding `N#C[C@H](O[C@@H]1O[C@H](CO[C@@H]2O[C@H](CO)[C@H](O)[C@H](O)[C@H]2O)[C@H](O)[C@H](O)[C@H]1O)c1ccccc1`, the viability (% of control) came out at 52.5%.
The same measure, in the same setting: to `CC(C)(C)[C@]1(O)C[C@@H]2OC(=O)C[C@@]23C(=O)O[C@@H]2OC(=O)[C@H](O)C213` (stereo not given in full) belongs 124%; to `COc1ccc2c(c1)CN(C)CC2c1ccc(Cl)c(Cl)c1` (stereo not given), 12.2%; to `CC[C@@H](C(N)=O)N1CCCC1=O`, 113%.
On the same count and under the same terms, to `CC(O)=C(C#N)C(=O)Nc1cc(Br)ccc1Br` belongs 103%; to `Oc1ccc2c3c1O[C@H]1c4[nH]c5c(c4C[C@@]4(O)[C@@H](C2)N(CC2CC2)CC[C@]314)C[C@@]1(O)[C@H]2Cc3ccc(O)c4c3[C@@]1(CCN2CC1CC1)[C@H]5O4`, 119%.
On to `CCCCCC[C@H]1C(=O)O[C@H](C)[C@H](NC(=O)c2cccc(NC=O)c2O)C(=O)O[C@@H](C)[C@@H]1OC(=O)CC(C)C`, for which the viability (% of control) came to 85.6%.
Regarding `C1=C2CCCN[C@H]2[C@@H]2C[C@H]1[C@@H]1CCCCN1C2`, the viability (% of control) amounted to 105%.
Consider `CC(C)(O)C(=O)Nc1ccc([N+](=O)[O-])c(C(F)(F)F)c1`, for which the viability (% of control) was determined as 14.7%.
Consider `CCC(=O)OC1CCC2C3CCC4=CC(=O)CC[C@@]4(C)C3CC[C@]12C` (stereo not given in full), for which the viability (% of control) was 105%.

The next assay in a line: qHTS assay for measurement of the activity of small molecule inhibitors on Zika virus induced Caspase-3 activity in human iPSC derived neural progenitor cells (hNPCs) (AID 1224857). Also: nearly all actives have a fitted effect of over 65% in size. The conditions noted are these: hNPCs ZIKV-induced caspase-3/7, Caspase-Glo luminescence, 6 h; series mostly up to 45.7 µM. The gist of the method:
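Values are percent inhibition of virus-induced caspase-3/7 signal, scaled between uninfected cells and ZIKV-infected cells. Infection used 2 FFU/cell for 6 h after 1 h compound exposure.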
Regarding `C[N+]1(C)C2CC(OC(=O)[C@H](CO)c3ccccc3)CC1C1OC12` (stereo not given in full), the Potency result was “inactive”.
Turning to `COc1cccc2c1[C@]13CCN(CC4CC4)[C@H](C2)[C@]1(OC)CCC(=O)C3`, the Potency entry was “inactive”.
In the case of `CC(=O)OCC1=C(C(=O)O)N2C(=O)[C@@H](N)[C@@H]2SC1`, the Potency entry was “inactive”.
In the case of `C[C@]12CCC(=O)C(O)=C1CC[C@@H]1[C@H]3CCC(=O)[C@@]3(C)CC[C@@H]12`, the Potency result was “inactive”.
Take `c1cc2c(cc1[C@H]1OC[C@H]3[C@H]1CO[C@H]3c1ccc3c(c1)OCO3)OCO2`: the Potency result was “inactive”.
Take `O=C(Cc1ccc(Cl)c(Cl)c1)N1CCCCC1CN1CCCC1` (stereo not given): the Potency entry was “inactive”.
As for `NCCc1c[nH]c2ccccc12`, the Potency entry is “inactive”.
For the compound `c1ccc(CCCN2CCN(CCOC(c3ccccc3)c3ccccc3)CC2)cc1`, the Potency entry is “inactive”.
Turning to `CN1CCN(c2ccc([N+](=O)[O-])c3no[n+]([O-])c23)CC1`, the Potency entry was “inactive”.
For the compound `O=C1CCC[C@@H]2[C@H]3CCCN4CCC[C@@H](CN12)[C@@H]34`, the Potency entry is “inactive”.
On to `Clc1ccc(C(c2ccc(Cl)cc2)n2cc[n+](CC(OCc3ccc(Cl)cc3Cl)c3ccc(Cl)cc3Cl)c2)cc1` (stereo not given), for which the Potency result was “inactive”.
On to `CCOC(=O)c1cncn1[C@H](C)c1ccccc1`, for which the Potency result is “inactive”.
`C[C@]12N[C@H](Cc3ccccc31)c1ccccc12`: the Potency result is “inactive”.
As for `CC[N+]1(CCOC(=O)C(O)(c2ccccc2)c2ccccc2)CCCCC1`, the Potency entry is “inactive”.
`C[C@]12CC[C@H]3[C@@H](CCC4=CC(=O)CC[C@@]43C)[C@H]1CC[C@H]2O`: the Potency result is “inactive”.
Same read-out and setting: to `CS(=N)(=O)CC[C@H](N)C(=O)O` (stereo not given in full) belongs “inactive”; to `Cn1cnc(CCN)c1`, “inactive”; to `N#C[C@H](O[C@@H]1O[C@H](CO[C@@H]2O[C@H](CO)[C@H](O)[C@H](O)[C@H]2O)[C@H](O)[C@H](O)[C@H]1O)c1ccccc1`, “inactive”.
As to `CC(C)(C)[C@]1(O)C[C@@H]2OC(=O)C[C@@]23C(=O)O[C@@H]2OC(=O)[C@H](O)C213` (stereo not given in full), the Potency result was “inactive”.
In the case of `C[C@@H]1O[C@H](C[N+](C)(C)C)C[C@H]1O`, the Potency result is “inactive”.
For `O=C(O)[C@@H]1CCN1`, the Potency result was “inactive”.
Same read-out and setting: to `CCCCCCCCc1ccc(O)cc1` belongs “inactive”.
Same read-out and setting: to `NCc1cc(=O)[nH]o1` belongs “inactive”.
For the compound `S=C(NC1CCCCC1)N1CCC(c2cnc[nH]2)CC1`, the Potency entry is “inactive”.
Turning to `NC(N)=NOCCC(N)C(=O)O` (stereo not given), the Potency result is “inactive”.
Take `CCCN1CCO[C@@H]2c3cc(O)ccc3OC[C@H]21`: the Potency entry was “inactive”.
For the compound `CC[C@@H](C(N)=O)N1CCCC1=O`, the Potency entry was “inactive”.
In the case of `COc1cc(C(O)CN)ccc1O` (stereo not given), the Potency entry is “inactive”.
The same measure, in the same setting: to `Clc1cnc(Oc2ccc(Oc3ncc(Cl)cc3Cl)cc2)c(Cl)c1` belongs “inactive”.
For the compound `CCCCCC[C@H]1C(=O)O[C@H](C)[C@H](NC(=O)c2cccc(NC=O)c2O)C(=O)O[C@@H](C)[C@@H]1OC(=O)CC(C)C`, the Potency result was “inactive”.
Same read-out and setting: to `C[C@]12CCC3C(CC[C@H]4C[C@H](O)CC[C@]34C)C1CC[C@@H]2C(=O)CO` (stereo not given in full) belongs “inactive”.
`C1=C2CCCN[C@H]2[C@@H]2C[C@H]1[C@@H]1CCCCN1C2`: the Potency entry is “inactive”.
As to `CC(C)(O)C(=O)Nc1ccc([N+](=O)[O-])c(C(F)(F)F)c1`, the Potency entry is “inactive”.
Still for that read-out and setting: to `CCCN1CCC[C@H](c2cccc(O)c2)C1` belongs “inactive”.
